# “And” between values parts separate entries of the source, which are not always exact repeats. Identical values can stand only once. This is part of a sample that, as a whole, favours compounds with a hit. Of some 83,000 tested, about 20% had one in any assay.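 Compound tested at a single concentration for 48 hours in 96-well plates; a percent growth value below 10 was scored as active.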 Values without a mark were called inactive. The source made the active and inactive calls.
# Legend:
# Experiment in all cases: NCI-60 one-dose screen, 48 h (100 = growth as untreated, 0 = no growth, -100 = all killed)
# Settings in all cases: 10 µM unless noted
# NCI-H23 lung = system: NCI-H23 lung
# NCI-H226 lung = system: NCI-H226 lung
# NCI-H322M lung = system: NCI-H322M lung
# HOP-62 NSCLC = system: HOP-62 NSCLC
# NCI-H460 lung = system: NCI-H460 lung
# HOP-92 NSCLC = system: HOP-92 NSCLC
# NCI-H522 lung = system: NCI-H522 lung
# A549/ATCC NSCLC = system: A549/ATCC NSCLC
# 786-0 renal = system: 786-0 renal
# COLO 205 colon = system: COLO 205 colon
# DU-145 prostate = system: DU-145 prostate
# K-562 leukemia = system: K-562 leukemia
# MALME-3M melanoma = system: MALME-3M melanoma
# MDA-MB-231 breast = system: MDA-MB-231 breast
# RXF 393 renal = system: RXF 393 renal
# SF-268 CNS = system: SF-268 CNS
# SF-295 CNS = system: SF-295 CNS
# SF-539 CNS = system: SF-539 CNS
# UACC-257 melanoma = system: UACC-257 melanoma
# M14 melanoma = system: M14 melanoma
Structure (SMILES),growth (NCI-H23 lung),growth (NCI-H226 lung),growth (NCI-H322M lung),growth (HOP-62 NSCLC),growth (NCI-H460 lung),growth (HOP-92 NSCLC),growth (NCI-H522 lung),growth (A549/ATCC NSCLC),growth (786-0 renal),growth (COLO 205 colon),growth (DU-145 prostate),growth (K-562 leukemia),growth (MALME-3M melanoma),growth (MDA-MB-231 breast),growth (RXF 393 renal),growth (SF-268 CNS),growth (SF-295 CNS),growth (SF-539 CNS),growth (UACC-257 melanoma),growth (M14 melanoma)
CSc1ccc(OCc2nc3ccccc3n2-c2cccc(NS(C)(=O)=O)c2)cc1,92.3% and 81.1%,100% and 88.1%,106% and 105%,114% and 75.1%,114% and 73.3%,80.1% and 93.1%,105% and 96.7%,104% and 87.1%,114% and 97.3%,120% and 91.4%,103% and 67.1%,94.4% and 106%,95.3% and 84.1%,118% and 57.3%,81.7% and 84.1%,92.4% and 101%,106% and 96.5%,93.2% and 89.5%,116% and 107%,119% and 81.6%
O=C(/C=C1\C(=O)N(Cc2ccccc2)c2ccccc21)c1cc2ccccc2oc1=O,89.4%,74.2%,93.9%,102%,103%,87.9%,35.4%,104%,100%,28.6%,104%,1.52% (active),68.9%,81%,86.1%,95.6%,104%,98.9%,107%,85.1%
Cc1ccc(O)cc1Nc1nc(SCCN2CCOCC2)nc2c1cnn2CC(Cl)c1ccc(Br)cc1 (stereo not given),13.7%,27.5%,73.5%,23%,9.59% (active),-19.8% (active),15.8%,-9.82% (active),11.1%,85.9%,29.5%,-38.6% (active),1.03% (active),-30.6% (active),-24.3% (active),23.6%,-2.67% (active),10.7%,18.1%,9.14% (active)
COc1cc(C=O)ccc1OC(=O)c1cc(-c2ccc(C)cc2)n(-c2ccc(S(C)(=O)=O)cc2)n1,101%,138%,101%,102%,110%,98.3%,93.3%,103%,102%,126%,108%,86.5%,102%,97.3%,117%,116%,103%,105%,101%,109%
O=C(N/N=C/c1ccc(-c2cccc([N+](=O)[O-])c2)s1)c1[nH]c2ccc(Br)cc2c1-c1ccccc1,81.3%,94.8%,99.2%,64.4%,84.6%,94.4%,66.5%,91.4%,92.6%,97.7%,106%,92.7%,86.1%,74.6%,90.8%,92.7%,103%,96.6%,85.6%,75.2%
CS(=O)(=O)Nc1cc(-c2ccc3ncnc(N4CCc5cc(F)c(Cl)cc54)c3c2)cnc1Cl,4.88% (active),8.15% (active),8.81% (active),27.8%,12.1%,-20.7% (active),17.7%,-3.2% (active),4.55% (active),-1.45% (active),10.5%,35.8%,-21.2% (active),-17.8% (active),-5.59% (active),14.9%,-23.8% (active),-22.7% (active),-2.81% (active),9.59% (active)
COC(=O)CSC1=C(C)C(=O)C(OC)=C(OC)C1=O,94.3%,93.1%,93.1%,85.3%,96.8%,75.5%,72.2%,90.4%,99.9%,102%,103%,13.6%,89.9%,85.4%,105%,100%,106%,98.1%,78.1%,91.1%
Cc1ccc(C(=O)Nc2cccc(C(=O)NC(=S)Nc3ccc(S(N)(=O)=O)cc3)c2)cc1,76.9%,67.5%,87.3%,74.9%,77.8%,67.5%,48.6%,74.7%,81.7%,98.4%,77.3%,71.2%,59.8%,81.3%,46.4%,61.4%,60.3%,76.4%,79.1%,83.7%
Oc1ccc(Cl)c(Nc2nc(SCCN3CCOCC3)nc3c2cnn3CC(Cl)c2ccc(Br)cc2)c1 (stereo not given),31.8%,38.5%,92.8%,32.7%,10.1%,-6.99% (active),22.2%,12%,43.3%,106%,35%,-22.9% (active),12.2%,-3.97% (active),-14.2% (active),40.8%,13%,29.2%,28.2%,25%
C[C@H]1[C@@H](CC(=O)N[C@@H](Cc2coc3ccccc23)B(O)O)O[C@@H]2OC3(C)CC[C@H]4[C@H](C)CC[C@@H]1[C@@]24O3,18.6%,-15.5% (active),74.9%,6.31% (active),17%,23.2%,-50% (active),31.6%,17.1%,23%,45%,14.8%,-41.6% (active),-68.3% (active),-59% (active),17.5%,-65.7% (active),-91.6% (active),-45.3% (active),-33.7% (active)
Nc1nn2c(-c3cc4ccccc4oc3=O)ccnc2c1N=Nc1ccccc1,12.5%,35.1%,65.4%,22.3%,44.4%,30.2%,25.3%,100%,41.4%,114%,90.6%,67.2%,81.9%,-34.8% (active),2.06% (active),61.8%,72.3%,-62.4% (active),109%,92.1%
COc1ccc([C@H]2C(C(=O)c3ccc(Cl)cc3)C3(N[C@@H]2c2ccccc2)C(=O)Nc2ccccc23)cc1 (stereo not given in full),21.2%,24.9%,54.5%,51%,18.3%,23%,29.5%,31%,28.4%,-6.01% (active),52%,18.8%,32.2%,25.8%,15.8%,37.3%,15.2%,34.5%,44%,53%
CC[C@]12C=CCN3CC[C@@]4(c5ccc(OC)cc5N(C)[C@H]4[C@@](O)(C(=O)OC)[C@@H]1OC(=O)CCCC[P+](c1ccc(F)cc1)(c1ccc(F)cc1)c1ccc(F)cc1)[C@@H]32,23.6%,38%,52.9%,50.9%,20.3%,-12.2% (active),-11.6% (active),37.5%,87.1%,-43.4% (active),36.4%,17.1%,-55.9% (active),2.85% (active),-9.93% (active),28.1%,78.5%,16%,-50.7% (active),19.7%
COc1cc2cc(C(=O)N3C[C@@H](CCl)c4c3cc(OC(=O)N(CCC(=O)N3CCN(C)CC3)[C@H]3CCSSC3)c3ccccc43)[nH]c2c(OC)c1OC,-87% (active),-15.3% (active),-23% (active),-17.8% (active),-72.6% (active),-7.53% (active),-80.5% (active),-37.3% (active),-79.8% (active),-65.7% (active),-10.5% (active),-8.96% (active),-96.7% (active),-74.8% (active),-94.5% (active),-10.3% (active),-65.9% (active),-80.3% (active),-61.9% (active),-77.2% (active)
